Our source for the growth values is PubChem BioAssay (NCI).

The panel holds about 83,000 compounds, 20% with a hit somewhere; the sample as a whole holds those more often.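 Cells were grown in 96-well plates and exposed to the test compound at a single concentration for 48 hours; results are reported as percent growth, with values below 10 considered active.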 A number with no mark means an inactive call. The source made the active and inactive calls.

One experiment concerns MALME-3M melanoma. The experiment can be described thus: NCI-60 one-dose screen, 48 h (100 = growth as untreated, 0 = no growth, -100 = all killed). As to conditions: 10 µM unless noted.
With `NNCCc1ccc(NC(=O)CCCc2ccc(/C=C/C(=O)NO)cc2)cc1`, the growth is 39.4%. Turning to `COc1cc2c(cc1-c1c(C)noc1C)ncc1nc(C3CCOCC3)n([C@H](C)COC(F)F)c12`, the growth was 71.7%. Turning to `C=CC(=O)Nc1cccc(-c2nc(SC)nc(NCCc3ccc(OC)c(OC)c3)c2C#N)c1`, the growth was 54.8%.

A further experiment deals with MDA-MB-231 breast. The description is as above. To be noted: 10 µM unless noted.
As to `N#CCCN=Nc1c(O)[nH]c2ccc([N+](=O)[O-])cc12`, the growth is 90%. In the case of `COc1cc(-c2ccc3c(c2)NC(=O)/C3=C\c2ccc[nH]2)ccc1O`, the growth is 66.4%. The same measure, in the same setting: to `C=C(C)[C@@H]1CC[C@]2(C(N)=O)CC[C@]3(C)[C@H](CC[C@@H]4[C@@]5(C)C/C(=C/c6ccco6)C(=O)C(C)(C)[C@@H]5CC[C@]43C)[C@@H]12` belongs 94.5%; to `O=C1Nc2c(ccc(Cl)c2Cl)/C1=C\c1cc(C(F)(F)F)cc(C(F)(F)F)c1`, -17.4% (active); to `COc1cc2c(cc1-c1c(C)noc1C)ncc1nc(C3CCOCC3)n([C@@H](C)COC(F)F)c12`, 42.8%. On the same count and under the same terms, to `O=C1Nc2c(ccc(Cl)c2Cl)/C1=C\c1ccc(C(F)(F)F)cc1` belongs 81.9%.

As for `C[n+]1ccccc1/C=C/c1ccc2cccc(O)c2n1`, the growth was 93.3%.

For the compound `COc1ccc(/C=C/c2nc3ccccc3nc2/C=C/c2ccc(OC)cc2)cc1`, the growth is 111%. As for `C=CC(=O)Nc1cccc(-c2nc(SC)nc(NCCN3CCOCC3)c2C#N)c1`, the growth was 87.9%.

For `COc1cc2nc(N3CCCC3)nc(NCc3ccccc3)c2cc1OC`, the growth is 68.9%.

As to `COc1cc(CNc2oc(-c3ccccc3)c(-c3ccccc3)c2C#N)cc(CN2CCN(C)CC2)c1O`, the growth is 75.3%. For the compound `O=C(/C=C/c1cc(CN2CCOCC2)c(O)c2ncccc12)c1cc(CN2CCOCC2)c(O)c2ncccc12`, the growth was 30.6%. In the case of `CSc1nc(NCCO)c(C#N)c(-c2cccc([N+](=O)[O-])c2)n1`, the growth was 86.5%. With `CCN(CC)c1ccc(-c2cc(-c3cc(OC)c(OC)c(OC)c3)nc(N3CCOCC3)c2C#N)cc1`, the growth was -10.9% (active). On the same count and under the same terms, the same measure for `COc1ccc2[nH]cc(-c3noc(C(=O)c4cn(C)c5ccc(F)cc45)n3)c2c1`: 90.1%. As for `CCCc1cc(=O)n2c(C(=O)Nc3cccc(C(=O)OCC)c3)c(C(=O)Nc3ccc(F)cc3)sc2n1`, the growth is 47% [30 µM]. Turning to `O=S(=O)(Nc1ccc(I)cc1F)c1ccc(-c2cnc(C3CC3)o2)cc1`, the growth is 61%. Regarding `COC(=O)c1cccc(NC(=O)c2ccc(-c3cccc(N)c3)o2)c1`, the growth was 99.4%.

Regarding `O=C(/C=C/c1ccccc1)c1ccc(O)c(CN2CCN(c3cc4c(cc3F)c(=O)c(C(=O)O)cn4C3CC3)CC2)c1`, the growth was 33.3%. Consider `Cc1[nH]c(-c2cc(N)ccc2Cl)c2c1C(=O)CCCC2`, for which the growth was 22%. Regarding `Nc1nc2ncc(CCNc3ccc(C(=O)O)cc3)nc2c(=O)[nH]1`, the growth was 107%. Turning to `O=C1c2cc3c(cc2-c2c1c1ccc(F)cc1c(=O)n2CCCNCCO)OCO3`, the growth was -70% (active).

Turning to `N#C/C(=C\c1ccc(-c2cc(C(F)(F)F)ccc2Cl)o1)c1nc(-c2ccco2)cs1`, the growth is 93.1%.

For the compound `O=c1cc(CSc2nnc(-c3ccc(F)cc3)o2)c2ccc3ccccc3c2o1`, the growth is 87.2%. The same measure, in the same setting: to `C=C(C)[C@@H]1CC[C@]2(C(=O)OC)CC[C@]3(C)[C@H](CC[C@@H]4[C@@]5(C)C/C(=C/c6cccc(I)c6)C(=O)C(C)(C)[C@@H]5CC[C@]43C)[C@@H]12` belongs 98.4%; to `O=C1OCC2=C1C(c1ccncc1)c1cc3c(cc1N2CCO)OCO3` (stereo unspecified), 101%; to `COC(=O)c1ccc(NC(=O)c2ccc(-c3cccc([N+](=O)[O-])c3)o2)cc1`, 90.3%. The same measure, in the same setting: the same measure for `O=c1cc(/C(=C2/C=CC=N2)c2ccc[nH]2)c2cc(Cl)ccc2o1`: 71%.

Turning to `COc1ccc2nc(NC(=O)CSc3nnc4n3S(=O)(=O)c3ccccc3N4c3ccccc3)sc2c1`, the growth was 77.7%. Turning to `Cc1cc(C)nc(SC2=C(Nc3ccc(C)c(Cl)c3)C(=O)N(Cc3ccccc3)C2=O)n1`, the growth is 39.1% [30 µM]. `CC(C)C1=C[C@@]23CC[C@@H]4[C@](C)(CCC[C@@]4(C)C(=O)N4CCCNCC4)[C@H]2C[C@@H]1[C@H]1C(=O)CCC(=O)[C@H]13`: the growth was 109%. Regarding `O=C1C=C(OCC=C(Cl)Cl)C(=O)c2ccccc21`, the growth is 84.7%. For the compound `COc1cccc(/C=C2\SC(=Nc3ccc(NC(C)=O)cc3)NC2=O)c1OC`, the growth is 102%. Turning to `C=CCSSc1ncnc2c1ncn2C1OC(CO)C(O)C1O` (stereo unspecified), the growth was 48.1%. As to `Cc1ncc(C(=O)Nc2ccc(CN3CCN(C)CC3)c(C(F)(F)F)c2)cc1C#Cc1cnc2cccnn12`, the growth is -1.12% (active). `NNCCc1ccc(NC(=O)CCCc2ccc(/C=C/C(=O)NO)cc2)cc1`: the growth was 42.3%. `COc1cc2c(cc1-c1c(C)noc1C)ncc1nc(C3CCOCC3)n([C@H](C)COC(F)F)c12`: the growth was 46.3%. For the compound `C=CC(=O)Nc1cccc(-c2nc(SC)nc(NCCc3ccc(OC)c(OC)c3)c2C#N)c1`, the growth is 64.1%.
